Assay outcomes from PubChem BioAssay.
Most compounds without a hit are left out; they make up all but 7.7% or so of the library.
FMDV inh = foot and mouth disease virus antiviral activity; FMDV antiviral cell-based qHTS; Potency, µM (doses to about 57.9 µM), without a hit: at the top dose activity change, negative = inhibition, hits mostly inhibitors; 410,000 tested, 1.2% active; AID 1159524; calls by dose curve; tested in HEK293T cells; also: read-out not given here; potency is read from the fitted curve at half-maximal effect; nearly all actives have a fitted effect of over 45% in size
HCMV antiviral = inhibitors of human cytomegalovirus | 410,000 tested, 4.5% active | activity change, negative = inhibition, % at 57.5 µM | HFF cells, HCMV-luciferase reporter, 72 h; hits give low values; in the data active = activity change below about -60%; inconclusive = no clear call, values can overlap the other calls; inactive = above about -39%
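Compounds were evaluated in HFFs infected with an HCMV luciferase reporter virus (MOI 1 PFU/cell). Luciferase in lysates collected 72 h post infection served as the replication measure.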
FBPA Giardia inh = blocks Giardia fructose-bisphosphate aldolase activity; purified Giardia FBPA; Potency, µM (top dose mostly 59.6 µM), without a hit: at the top dose activity, negative = inhibition, hits mostly inhibitors; AID 2451; 290,000 tested, 0.71% active; A8B2U2; also: potency is read from the fitted curve at half-maximal effect; nearly all actives have a fitted effect of over 55% in size
Target sequence (A8B2U2 whole entry, looked up): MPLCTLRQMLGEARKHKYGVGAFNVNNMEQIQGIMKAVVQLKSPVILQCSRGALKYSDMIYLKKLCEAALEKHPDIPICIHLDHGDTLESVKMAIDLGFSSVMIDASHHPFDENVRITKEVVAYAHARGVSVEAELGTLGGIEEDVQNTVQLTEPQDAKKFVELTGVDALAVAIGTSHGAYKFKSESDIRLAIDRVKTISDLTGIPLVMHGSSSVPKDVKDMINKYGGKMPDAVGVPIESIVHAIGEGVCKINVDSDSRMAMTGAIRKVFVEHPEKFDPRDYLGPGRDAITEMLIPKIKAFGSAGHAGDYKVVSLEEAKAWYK
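40 nM FBPA preincubated 10 min at RT with compound (up to 57.5 uM final), then substrate plus GAPDH/TPI/NAD/arsenate coupling and diaphorase/resazurin added. Fluorescence read after 20 min at RT, 525/598 nm.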
Sm TGR block = blocks Schistosoma mansoni thioredoxin glutathione reductase. Q962Y6. purified TGR, DTNB reduction, TNB absorbance 405 nm. Potency, µM (doses to about 114 µM), without a hit: top-dose activity change, negative = inhibition, hits mostly inhibitors. 360,000 tested, 3% active. AID 485364; also: potency is read from the fitted curve at half-maximal effect; nearly all actives have a fitted effect of over 60% in size
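TGR 20 nM + NADPH 100 uM (dispensed conc.), cpd preinc 15 min RT; start with NADPH (500 uM addition) then DTNB (15 mM addition). Kinetic TNB absorbance, 405 nm filter. Four-parameter Hill fit across titration.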
RE007 growth inh = less growth of the S. pombe RE007 Vpr strain; S. pombe RE007 Vpr strain, BacTiter-Glo ATP luminescence, 24 h; Potency, µM (series often up to 92.2 µM), for the others: top-dose activity change, negative = less growth, usual class: inhibitors; 360,000 tested, 0.21% active; AID 651644; active = well fitted falling curve with a large enough effect; inconclusive = small, poorly fitted or top-dose-only effect; inactive = no such curve, though single readings can be large or run the other way; also: potency is read from the fitted curve at half-maximal effect; nearly all actives have a fitted effect of over 50% in size
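Fission yeast RE007 carrying one integrated HIV-1 vpr copy, seeded at OD 0.01 in PMG+AL medium with 23 nL pinned compound. Grown 24 h at 30 degrees; viability read by BacTiter-Glo luminescence after 5 min.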
TbPYK inhibitor = inhibitors of Trypanosoma brucei pyruvate kinase | Potency, µM (doses to about 76.8 µM), inactives show at the top dose activity, negative = inhibition, usual class: inhibitors | TbPYK enzyme, Kinase-Glo Plus ATP luminescence, 45 min | 410,000 tested, 0.12% active | AID 624173 | Q57TT1; also: potency is read from the fitted curve at half-maximal effect; nearly all actives have a fitted effect of over 50% in size
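Screened from lowest to highest concentration, compounds were pinned into TbPYK/substrate mixtures, and ADP (130 uM final) was added. Plates sat at room temperature for 45 min prior to Kinase-Glo Plus detection by luminescence.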
Active calls of the source: *; ? = inconclusive; · = no result shown; [ ] = another dose, or the depositor's remark. Unless noted, calls follow the shape of the dose curve; as a rule, active = well fitted curve in the direction sought with a large enough effect; inconclusive = small, poorly fitted or top-dose-only effect, or another doubt; inactive = no such curve, though single readings can be large; an effect the other way counts as inactive or inconclusive. % is scaled to controls: 0 for no effect and ±100 for the full control effect.

SMILES	FMDV inh	HCMV antiviral	FBPA Giardia inh	Sm TGR block	RE007 growth inh	TbPYK inhibitor
COc1cc(-c2cc(C)c3c(OC)ccc(OC)c3n2)cc2c1OCCN(Cc1cn(C)nc1C)C2	-2.9%	·	·	·	·	·
O=C(Nc1ccc(N2CCCC2)cc1)c1ccc(Br)o1	·	105.5	-19.4%	0.0%	5.9%	-8.4%
O=C(O)CCc1nc2ccccc2n(CCc2ccccc2)c1=O	-13.0%	?	19.0%	39.8µM*	10.2%	-0.4%
Cc1cccc(OCC(=O)Nc2ccccc2OCc2cc(=O)n3cc(C)ccc3n2)c1	?	34.0	·	2.6%	·	-2.6%
CC(=O)N1CCC[C@@]2(CCN(c3ncccn3)C2)C1	-1.2%	·	3.6%	·	·	-4.3%
CCSc1nsc(NC(=O)Nc2cccc(F)c2)n1	?	-97.9*	2.4%	0.9%	-15.3%	4.0%
CC1(C)Cc2c(C#N)c(SCC(=O)c3ccccc3)nc(N3CCOCC3)c2CS1	-11.9%	18.3	-10.6%	-20.8%	0.9%	6.1%
C=CCn1c(O)c(C(C)=NCCN2CCCCC2)c(=O)[nH]c1=O	4.7%	55.2	-3.1%	14.1µM*	12.6%	0.3%
CCN1CCN(C(c2ccc(Cl)cc2)c2c(O)cc(C)n(CCOC)c2=O)CC1 (stereo not given)	-15.4%	-5.2	·	4.47µM*	·	2.1%
COc1ccc(N2C(=O)CN(Cc3ccc(OC)c(OC)c3)C2=S)cc1	-21.4%	-81.4*	-1.2%	2.7%	32.7%	-4.2%
Cc1ncc2c(c1CNC(=O)c1ccccc1F)CCN(C(=O)c1ccccc1-n1cccn1)C2	-14.2%	·	·	·	·	·
COc1ccc(-c2nc3cnc(N(C)C)nc3n(CCC#N)c2=O)cc1	-3.7%	·	-0.5%	·	·	·
Cc1ccc(NC(=O)Cn2c(=O)n(CCC(=O)NCc3ccccc3Cl)c(=O)c3ccccc32)cc1	-13.3%	-86.1*	·	7.5%	·	2.4%
Cc1ccc(-c2ccnc(-n3ncc(C(=O)NC[C@@H]4CCCN5CCCC[C@H]45)c3C3CC3)n2)o1	-10.6%	·	·	·	·	·
COc1ccc(N2CCc3c(C)nc4c(OC)cc(OC)cc4c32)c(OC)c1	0.0%	-20.0	-11.7%	3.8%	3.3%	3.0%
CSc1nc2nccc(/C=C\c3ccccc3)n2n1	?	-106.0*	4.7%	-19.2%	-15.9%	-3.5%
CC(C)c1cc(NCC2CCCO2)n2c(nc3ccccc32)c1C#N (stereo not given)	?	-60.0*	0.3%	-14.2%	5.4%	5.0%
CCC(/C=C1\Sc2ccc(OC)cc2N1CC)=C\c1sc2ccc(OC)cc2[n+]1CCCS(=O)(=O)[O-]	17.8µM*	-20.9	-8.3%	-3.5%	0.2%	?
COc1cccc(-n2c(C)c3c(OC)cccc(=O)c3c2C)c1	-12.7%	4.9	?	22.4µM*	14.8%	-1.9%
CC(C)C(=O)Nc1ccccc1C(=O)OCc1cc(=O)n2nc(C3CC3)sc2n1	-5.0%	37.5	·	5.6%	·	4.4%
CC(CCc1ccccc1)NC(=S)NC1CCCCC1 (stereo not given)	4.1%	-39.2	4.1%	-1.6%	2.1%	-3.7%
COC(=O)[C@]12C[C@H](CC(=O)NCc3cccc(C(F)(F)F)c3)C(=O)N(Cc3ccccc3)C1=C[C@H](C1CCCC1)O[C@@H]2C	·	97.4	·	·	·	·
O=c1c(O)cc(C2Oc3cc(O)cc(O)c3CC2O)cc2c(C3Oc4cc(O)cc(O)c4CC3O)cc(O)c(O)c12 (stereo not given)	-9.3%	·	0.889µM*	·	·	·
CC(NC(=O)c1nn(C)c2c1CSc1ccccc1-2)c1ccccc1 (stereo not given)	22.9%	36.9	·	-5.3%	·	1.1%
CC1=C(C(N)=O)C(c2cccs2)n2ncnc2N1 (stereo not given)	-12.1%	0.3	0.5%	-21.5%	3.6%	-5.9%
SMILES	FMDV inh	HCMV antiviral	FBPA Giardia inh	Sm TGR block	RE007 growth inh	TbPYK inhibitor
CC(C)NC(=O)COC(=O)/C=C/c1ccc(F)cc1	18.4%	-12.8	2.8%	4.1%	-15.0%	-1.2%
CN1CCN(C2(CNC(=O)c3ccc([N+](=O)[O-])cc3)CCCCC2)CC1	-4.0%	-14.2	·	2.1%	·	-0.2%
COc1ccc(/C=C/C(=O)c2cccs2)c(OC)c1	·	·	-0.9%	·	·	·
COc1ccc(CCN(Cc2cc3cc(C)ccc3[nH]c2=O)C(C)=O)cc1OC	0.8%	-25.3	5.6%	-11.1%	4.2%	3.2%
Cc1ccc(NCc2cccn2-c2nnc(N3CCC(C(=O)NCc4ccc(OC(C)C)cc4)CC3)s2)cc1	?	-80.1*	·	-8.8%	·	-8.8%
O=C(Nc1ccc(N2CCOCC2)cc1)c1cccc(S(=O)(=O)N2CCCCC2)c1	?	-21.1	-1.6%	2.6%	2.1%	9.1%
CC(NC(=O)Nc1ccc(Cl)c(Cl)c1)C(c1ccccc1)N1CCOCC1 (stereo not given)	-17.6%	-94.8*	-15.1%	-1.4%	-3.3%	1.0%
CN(C)c1ncc2ncc(=O)n(C3CC3)c2n1	-12.9%	·	2.0%	·	·	·
O=C(NCc1ccccc1)C1=C[C@H](c2ccc(Br)cc2)C[C@H](OCc2ccc(CO)cc2)O1	-11.9%	26.7	-11.7%	-12.6%	-6.9%	-6.1%
CC(C)NC(=S)NC(=O)/C=C/c1ccc(F)cc1	-4.5%	-75.6*	1.7%	-18.9%	-12.0%	-16.7%
CC1CN(C(=O)N2CCC(C(=O)NCCCc3ccccc3)CC2)c2cc(Cl)ccc2O1 (stereo not given)	?	-6.7	·	-10.9%	·	-0.3%
COC(=O)c1onc(-c2ccccc2)c1C(=O)OC	-9.9%	2.7	-4.5%	0.0%	-27.7%	-7.7%
CCCCc1ccccc1NC(=S)NC1CCCC1	6.8%	-66.1*	-3.7%	-1.3%	-0.5%	-5.6%
CCC(=O)Nc1nc(C)c(-c2csc(Nc3cccc(C(=O)O)c3)n2)s1	23.6%	28.2	?	-24.1%	-4.4%	7.4%
O=C(Nc1ccc(-c2ccccc2)cc1)c1ccco1	-6.3%	-64.1*	4.0%	6.5%	0.8%	8.8%
Cc1cc(C)cc(C(=O)NCCc2csc(-c3ccc(C(F)(F)F)cc3)n2)c1	-23.4%	17.9	·	10.6%	·	5.8%
Cc1ccc(-n2ncc3c2CCCC3NC(=O)CCC2=NNC(=O)CC2)cc1C (stereo not given)	-11.4%	-14.8	·	4.3%	8.7%	0.1%
CC1(C)N=C(N)N=C(N)N1c1ccc(Cl)cc1	·	·	·	·	·	0.5%
